# HT1080 IDH1KD tx: toxicity to HT-1080 IDH1 knockdown cells (counter line); HT-1080 IDH1 knockdown viability, ATP luminescence, 48 h; AID 686971; 360,000 compounds, 2% hits; Potency, µM (series often up to 46.1 µM), for inactives: at the top dose activity, negative = toxicity, most hits filed as cytotoxic;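 note: potency is the fitted concentration of half-maximal effect; 0% = DMSO wells and -100% = cell-free medium wells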
#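 CellTiter-Glo luminescence after 48 h compound exposure at 37 degrees C of IDH1-knockdown HT-1080 cells in 5% FBS RPMI. %Activity scaled between DMSO wells and cell-free media wells, with curves fitted and assigned curve classes.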
# TDP1 cell noCPT: qHTS for Inhibitors of human tyrosyl-DNA phosphodiesterase 1 (TDP1): qHTS in cells in absence of CPT; DT40 Tdp1-/- hTDP1 cells, no CPT, ATP luminescence, 48 h; Potency, µM (doses to about 46.2 µM), without a hit: at the top dose activity change, negative = growth inhibition, usual class: inhibitors; 420,000 compounds, 15% hits; AID 686978, 2013; note: potency is the fitted concentration of half-maximal effect; nearly all actives have a fitted effect of over 55% in size
#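 Chicken DT40 Tdp1-/- cells stably complemented with human TDP1 were seeded at 400 cells/well with DMSO in place of 20 nM camptothecin. After compound pinning, cells grew at least 48 hr at 37 °C; viability read by CellTiter-Glo luminescence.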
# HT1080-NT tox: kills 2HG-producing HT-1080-NT fibrosarcoma cells | 360,000 compounds, 1.6% hits | Potency, µM (doses to about 46.1 µM), for the others: top-dose activity, negative = less viability, most hits filed as cytotoxic | HT-1080-NT fibrosarcoma viability, CellTiter-Glo ATP luminescence, 48 h;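 note: NT is the 2HG producing partner of a matched IDH1 knockdown line; potency is the fitted concentration of half-maximal effect; 0% = DMSO-treated cells and -100% = media-only wells without cells; nearly all actives have a fitted effect of over 55% in size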
#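 Viability by CellTiter-Glo luminescence after 48 h compound exposure at 37C of HT-1080-NT cells (750/well, RPMI, 5% FBS). % activity scaled between DMSO wells and medium-only wells, then curve-fitted and categorized by curve class.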
# TDP1 cell CPT: growth inhibition of DT40 Tdp1-/-;hTDP1 cells with camptothecin (screen for TDP1 inhibitors); chicken DT40 Tdp1-/-;hTDP1 cells + 20 nM CPT, ATP luminescence, 48 h; Potency, µM (doses to about 46.2 µM), inactives show top-dose activity change, negative = growth inhibition, most hits filed as inhibitors; 420,000 compounds, 12% hits; note: potency is the fitted concentration of half-maximal effect; nearly all actives have a fitted effect of over 55% in size
#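 Chicken DT40 Tdp1-/- cells stably complemented with human TDP1 were seeded at 400 cells/well in medium containing 20 nM camptothecin, exposed to pin-transferred compounds, and grown at 37 °C for at least 48 hr. Viability was read as ATP luminescence.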
# IL-1B inflam inh: inhibitors of inflammasome signaling (IL-1 beta secretion); THP-1 LPS/ATP IL-1B secretion, AlphaLISA, 16 h; hits give low values; activity change, % at 57.5 µM; 360,000 compounds, 4.7% hits; in the data active = activity change below about -50%; inconclusive = mostly about -30% to -49%
#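 Secreted IL-1B measured by AlphaLISA bead assay after 16 h compound exposure of THP-1 cells; compounds (final up to 57.5 uM) added 1 h before LPS (250 ng/mL) and ATP (1.25 mM) stimulation; lower signal means less secretion.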
# * marks the source's active call; other numbers are inactive results; i = inactive; ? = inconclusive; · = no result shown. Compounds with a hit are over-represented: about 19% of the library has one in this group of screens. Unless noted, calls come from the whole dose curve; as a rule, active = well fitted curve in the direction sought with a large enough effect; inconclusive = small, poorly fitted or top-dose-only effect, or another doubt; inactive = no such curve, though single readings can be large; an effect the other way counts as inactive or inconclusive. Unless noted, % is set by controls: 0 for no effect and ±100 for the full control effect.
SMILES,HT1080 IDH1KD tx,TDP1 cell noCPT,HT1080-NT tox,TDP1 cell CPT,IL-1B inflam inh
Cc1cc(C)c(S(=O)(=O)Nc2cc(Cl)c3oc4c(c3c2)C(=O)CCC4)cc1C,·,-10.5%,·,-14.2%,·
CCn1cc(CN2CCCC(C(=O)Nc3cccc(-n4cccn4)c3)C2)cn1 (centres undefined),-1.1%,-25.1%,-3.7%,-24.6%,8.6
c1ccc(-c2ccc(-c3nc(-c4ccccn4)no3)cc2)cc1,12.6µM*,10.3µM*,10µM*,11.6µM*,-3.9
O=C(NC(=S)Nc1ccc(CN2CCOCC2)cc1)c1ccc([N+](=O)[O-])cc1,-0.1%,-23.6%,-3.9%,?,31.3
CC1(C(=O)NCc2ccccc2)Cc2c(-c3ccccc3)ccnc2O1 (centres undefined),?,4.11µM*,?,?,0.0
O=C(OCC(=O)N1CCN(C(=O)c2ccco2)CC1)c1ccc(Cl)nc1,5.4%,-0.7%,0.5%,-1.6%,7.8
NS(=O)(=O)c1ccc(CCNC(=O)c2ccc([N+](=O)[O-])s2)cc1,-18.9%,?,?,16.4µM*,25.0
O=C(CNS(=O)(=O)c1ccc(Br)s1)NCC1COc2ccccc2O1 (centres undefined),?,?,-3.5%,?,33.5
O=C1C=CC(=O)N1c1ccc2c(c1)C(NC(=O)C(F)(F)F)c1ccccc1-2 (centres undefined),?,1.84µM*,-0.1%,1.3µM*,-80.6*
Cc1cc(C)cc(N2CCn3c2nc2c3c(=O)n(CCc3ccccc3)c(=O)n2C)c1,·,-3.2%,·,-0.3%,·
Cc1ccc(C)c(C(=O)COc2ccc(C)nc2[N+](=O)[O-])c1,?,14.6µM*,?,7.31µM*,42.1
N/C(=N/O)c1ccccc1N1CCC(Cc2ccccc2)CC1,-11.5%,14.6µM*,-11.0%,?,34.6
COc1ccc(Br)cc1C(=O)Nc1ccc2oc(-c3cccnc3)nc2c1,·,-21.6%,·,4.9%,·
Cc1nc(N)c(Cc2ccc(Cl)cc2Cl)c(N)n1,-0.7%,8.2µM*,-19.2%,11.6µM*,1.7
COc1ccc(NC(=O)c2ccc3c(=O)n(CC4CCCO4)c(=S)[nH]c3c2)c(OC)c1 (centres undefined),5.6%,13µM*,7.4%,?,15.3
COc1cc2ncnc(Nc3ccc4c(c3)OCO4)c2cc1OC,6.9%,-1.4%,16.8%,-23.8%,?
Cc1ccc(-n2ncc(C(=O)NCc3ccco3)c2C2CCN(C(=O)OC(C)(C)C)CC2)cc1,·,18.4µM*,·,18.4µM*,·
O=CN1CCN(c2c([N+](=O)[O-])c(=O)oc3ccccc23)CC1,0.0%,?,-0.8%,-18.2%,12.1
CCOC(=O)[C@@H]1[C@H]2COc3ccc(Br)cc3[C@@H]2N2C(=O)N(c3ccc(F)cc3)C(=O)[C@@]12C,2.6%,?,-6.9%,?,11.9
COc1ccc(/C=N/NS(=O)(=O)c2ccccc2)cc1OS(=O)(=O)c1ccccc1,0.4%,-25.4%,7.3%,-12.0%,8.7
CCN(CCNC(=O)C1CCCN(S(=O)(=O)CC)C1)c1ccccc1 (centres undefined),-13.3%,-1.5%,17.0%,-1.6%,-14.4
O=C(Nc1ccc([N+](=O)[O-])cc1Cl)c1cc(Br)ccc1O,·,0.447µM*,·,0.794µM*,·
N#CCC(=O)N/N=C/c1cccc(Oc2ccccc2)c1,-15.7%,-12.0%,-12.8%,0.2%,16.2
CCCCN1C(=O)c2[nH]nc(-c3ccccc3O)c2C1c1ccc(C(C)(C)C)cc1 (centres undefined),·,13µM*,·,20.6µM*,·
COc1ccc(OC)c(-c2csc(NC(=O)C3COc4ccccc4O3)n2)c1 (centres undefined),2.7%,16.4µM*,1.1%,?,-12.2
SMILES,HT1080 IDH1KD tx,TDP1 cell noCPT,HT1080-NT tox,TDP1 cell CPT,IL-1B inflam inh
Cc1ccccc1C1CC(c2cccs2)Nc2nnnn21 (centres undefined),-10.6%,6.51µM*,-1.6%,-7.1%,?
COC(=O)C(C(C)C)N(Cc1cc(OC)cc(OC)c1)S(=O)(=O)CCl (centres undefined),3.2%,20.6µM*,6.3%,16.4µM*,16.2
CN(C(=O)COC(=O)c1c2c(nc3ccccc13)/C(=C/c1cccc([N+](=O)[O-])c1)CCC2)C1CCS(=O)(=O)C1 (centres undefined),5.8µM*,5.17µM*,?,3.26µM*,0.0
CCN1C(=O)C(Cc2nc3ccccc3c(=O)n2C)c2ccccc21 (centres undefined),-12.3%,14.6µM*,-11.7%,?,0.0
O=C(CNc1cccc2ccccc12)c1ccc([N+](=O)[O-])cc1,4.0%,13µM*,4.1%,14.6µM*,-5.4
COc1cccc(C2=CC(c3ccc(OC)c(OC)c3)NC(=S)N2)c1 (centres undefined),-0.3%,?,-4.4%,-22.6%,-1.6
COc1ccc(NC(=O)CN(C)S(=O)(=O)c2ccc3c(c2)CCC(=O)N3)c(OC)c1,7.1%,-23.1%,0.4%,-0.3%,-11.1
CCN(C(=O)COC(=O)C1CC1)c1c(N)n(Cc2ccccc2)c(=O)[nH]c1=O,-0.4%,3.8%,-10.4%,-2.8%,-23.4
COc1cc2ncnc(Nc3cccc(Br)c3)c2cc1OC,·,?,·,16.8µM*,·
c1nc(N2CCOCC2)c2cc(-c3ccoc3)ccc2n1,·,?,·,8.2µM*,·
CCN(CC(=O)NCc1cccs1)C(=O)c1cccc(S(=O)(=O)NCc2ccccc2)c1,20.2%,-21.1%,1.4%,-12.7%,-12.3
Cc1ccc(OCCN2CCN(c3ncnc4sc(C)c(C)c34)CC2)cc1,-26.2%,3.66µM*,-21.3%,3.66µM*,?

# Source: PubChem BioAssay
